Results from PubChem BioAssay AID1159580 (chemical genetic matrix, 2015).
Among all 5,500 compounds or so, about 2,000 (36%) were called active. Not shown: some 18% with an inconclusive outcome. No stated cut-off is given here; in the data, active means normalized growth mostly below about 0.91 (no sharp cut-off); inconclusive means no clear call, values can overlap the other calls; inactive means mostly above about 0.92. The list shows a part of the results.

Test: chemical genetic growth profiling, strain panel (AID 1159580);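 further: tested at 20 µM; growth read once vehicle control cultures reached saturation at 30 °C; 1 = growth at the plate median or of vehicle wells; lower values mean less growth of the strain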
Conditions: S. cerevisiae deletion strains, growth OD

Measured: normalized growth

Cc1c(CC(C)(C)C(=O)O)n(Cc2ccc(Cl)cc2)c2ccc(F)cc12
inactive: locus YAL040C, strain CLN3, active compounds read low 0.974 | locus YCL061C, strain MRC1 (second series), active compounds read low 0.985 | locus YDR363W, strain ESC2, active compounds read low 0.986 | locus YER002W, strain NOP16, active compounds read low 0.978 | locus YMR263W, strain SAP30, active compounds read low 0.971 | locus YNL175C, strain NOP13, active compounds read low 0.985 | locus YNL197C, strain WHI3, active compounds read low 0.974 | locus YNL224C, strain SQS1, active compounds read low 0.978 | locus YOR083W, strain WHI5 (second series), active compounds read low 0.986 | locus YPL055C, strain LGE1, active compounds read low 0.923
